What was measured:
Assay in all cases: protein-binding microarray (PBM); PBM: ~300 nM protein, 6 mM HEPES pH 7.8, 80 mM KCl, 0.5 mM EDTA, 0.5 mM EGTA, 6% glycerol, 35 ng/ul poly-dIdC, 1% milk, 1 h, room temperature; Ap Aiptasia and Nv Nematostella (sea anemones) / Co Capsaspora / Aq Amphimedon (sponge) / Dm Drosophila / Hu human; RHD is the Rel homology domain; high values mean tight binding
Settings in all cases: dsDNA, one strand shown
GST-Ap-NF-kB RHD = molecular target: T1, GST-Ap-NF-kB RHD (Exaiptasia pallida (Aiptasia), UniProt A0A913YAJ5 2-422)
T1 sequence: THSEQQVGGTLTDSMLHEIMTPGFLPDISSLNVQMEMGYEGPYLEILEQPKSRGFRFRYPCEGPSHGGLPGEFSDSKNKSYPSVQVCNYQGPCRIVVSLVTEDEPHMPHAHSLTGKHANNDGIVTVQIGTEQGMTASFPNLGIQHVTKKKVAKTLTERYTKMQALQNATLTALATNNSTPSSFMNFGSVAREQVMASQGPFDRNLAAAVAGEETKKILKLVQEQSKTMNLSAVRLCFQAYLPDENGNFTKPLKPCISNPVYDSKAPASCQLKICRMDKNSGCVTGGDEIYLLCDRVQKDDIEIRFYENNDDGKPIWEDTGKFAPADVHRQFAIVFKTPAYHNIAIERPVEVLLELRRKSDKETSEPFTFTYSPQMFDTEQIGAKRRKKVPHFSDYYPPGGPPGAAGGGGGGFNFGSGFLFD

[1] = molecular target: T2, GST-Nv-NF-kB (Cys allele) (Nematostella vectensis, UniProt E5G601 2-411)
T2 sequence: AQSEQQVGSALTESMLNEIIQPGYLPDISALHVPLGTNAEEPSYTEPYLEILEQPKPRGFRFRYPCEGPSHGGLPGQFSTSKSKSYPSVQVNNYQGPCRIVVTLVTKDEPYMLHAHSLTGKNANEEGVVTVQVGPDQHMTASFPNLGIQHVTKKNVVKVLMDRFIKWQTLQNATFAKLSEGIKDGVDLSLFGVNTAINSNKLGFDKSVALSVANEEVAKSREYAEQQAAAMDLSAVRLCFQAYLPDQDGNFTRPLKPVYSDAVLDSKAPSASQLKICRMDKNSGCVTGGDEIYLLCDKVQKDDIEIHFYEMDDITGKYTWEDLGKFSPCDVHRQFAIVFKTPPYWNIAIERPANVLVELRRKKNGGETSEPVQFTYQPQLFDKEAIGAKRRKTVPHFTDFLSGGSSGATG

GST-Co-NF-kB = molecular target: T3, GST-Co-NF-kB (Capsaspora owczarzaki, UniProt F1ARL5 200-546)
T3 sequence: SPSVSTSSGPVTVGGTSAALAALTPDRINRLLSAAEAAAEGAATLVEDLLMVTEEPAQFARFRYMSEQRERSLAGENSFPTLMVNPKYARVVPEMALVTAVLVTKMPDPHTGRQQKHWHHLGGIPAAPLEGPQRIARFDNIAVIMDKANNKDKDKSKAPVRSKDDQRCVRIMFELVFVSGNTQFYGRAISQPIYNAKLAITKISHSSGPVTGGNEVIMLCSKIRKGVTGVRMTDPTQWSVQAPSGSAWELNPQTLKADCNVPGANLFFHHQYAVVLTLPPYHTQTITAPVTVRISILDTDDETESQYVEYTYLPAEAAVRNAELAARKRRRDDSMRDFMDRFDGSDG

GST-Dm-Relish = molecular target: T4, GST-Dm-Relish (Drosophila melanogaster, UniProt Q94527 99-473)
T4 sequence: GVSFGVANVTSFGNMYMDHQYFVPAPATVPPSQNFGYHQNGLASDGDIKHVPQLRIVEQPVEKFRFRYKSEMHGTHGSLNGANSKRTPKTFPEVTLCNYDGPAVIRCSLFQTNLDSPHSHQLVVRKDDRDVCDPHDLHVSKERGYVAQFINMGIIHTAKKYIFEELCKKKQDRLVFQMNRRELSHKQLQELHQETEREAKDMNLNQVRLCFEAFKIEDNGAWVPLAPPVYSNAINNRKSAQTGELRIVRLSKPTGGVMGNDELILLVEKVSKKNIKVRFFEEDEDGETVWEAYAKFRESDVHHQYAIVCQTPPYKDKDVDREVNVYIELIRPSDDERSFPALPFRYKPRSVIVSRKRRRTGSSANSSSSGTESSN

GST-Aq-NF-kB = molecular target: T5, GST-Aq-NF-kB (Amphimedon queenslandica, UniProt A9Y5G7 2-389)
T5 sequence: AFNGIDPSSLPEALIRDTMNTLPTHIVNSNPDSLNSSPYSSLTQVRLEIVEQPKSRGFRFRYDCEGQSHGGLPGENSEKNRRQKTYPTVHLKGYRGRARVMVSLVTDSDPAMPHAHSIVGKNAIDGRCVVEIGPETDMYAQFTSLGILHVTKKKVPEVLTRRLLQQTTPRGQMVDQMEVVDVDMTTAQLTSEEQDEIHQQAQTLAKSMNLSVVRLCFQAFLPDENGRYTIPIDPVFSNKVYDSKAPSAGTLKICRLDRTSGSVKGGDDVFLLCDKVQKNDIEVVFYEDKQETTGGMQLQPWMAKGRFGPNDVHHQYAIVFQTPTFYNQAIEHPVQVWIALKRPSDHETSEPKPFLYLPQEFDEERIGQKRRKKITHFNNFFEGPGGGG

| Sequence | binding signal (GST-Ap-NF-kB RHD) [z-score] | binding signal [1] [z-score] | binding signal (GST-Co-NF-kB) [z-score] | binding signal (GST-Dm-Relish) [z-score] | binding signal (GST-Aq-NF-kB) [z-score] |
| --- | --- | --- | --- | --- | --- |
| CCGATTAACATCAAAAACTCCCATGATGTTAATCGGGTCTTGATTCGCTTGACGCTGCTG | 4.22 | 5.15 | 2.58 | 5.66 | 5.3 |
| CCGATTAACATCACGGAAACCCCTGATGTTAATCGGGTCTTGATTCGCTTGACGCTGCTG | 5.32 | 4.37 | 2.13 | 7.12 | 5.38 |
| CCGATTAACATCAGGGGAGTATATGATGTTAATCGGGTCTTGATTCGCTTGACGCTGCTG | 4.78 | 3.81 | 4.7 | 2.18 | 3.95 |
| CCGATTAACATCACTTTACCCCCTGATGTTAATCGGGTCTTGATTCGCTTGACGCTGCTG | 4.02 | 2.61 | 6.83 | 2.27 | 3.05 |
| CCGATTAACATCAGGGGATTAGATGATGTTAATCGGGTCTTGATTCGCTTGACGCTGCTG | 4.5 | 4.8 | 2.75 | 3.13 | 3.91 |
| CCGATTAACATCAGGGGAGTACATGATGTTAATCGGGTCTTGATTCGCTTGACGCTGCTG | 4.22 | 2.88 | 3.31 | 6.35 | 3.06 |
| CCGATTAACATCAGGGGGTAACCTGATGTTAATCGGGTCTTGATTCGCTTGACGCTGCTG | 6.07 | 3.41 | 5.91 | 3.94 | 5.48 |
| CCGATTAACATCAGGGGGTGAAATGATGTTAATCGGGTCTTGATTCGCTTGACGCTGCTG | 3.26 | 3.42 | 6.99 | 3.46 | 3.93 |
| CCGATTAACATCAAAAATCCCATTGATGTTAATCGGGTCTTGATTCGCTTGACGCTGCTG | 3.2 | 3.67 | 1.08 | 7.97 | 3.96 |
| CCGATTAACATCAGAATTGCCCCTGATGTTAATCGGGTCTTGATTCGCTTGACGCTGCTG | 2.58 | 3.54 | 1.95 | 1.75 | 3.86 |
| CCGATTAACATCAGGATGTTCCCTGATGTTAATCGGGTCTTGATTCGCTTGACGCTGCTG | 2.3 | 1.77 | 1.42 | 1.99 | 4.33 |
| CCGATTAACATCACGGAGTTCCCTGATGTTAATCGGGTCTTGATTCGCTTGACGCTGCTG | 2.6 | 1.63 | 1.53 | 5 | 4.63 |
| CCGATTAACATCAAGGGGGTGACTGATGTTAATCGGGTCTTGATTCGCTTGACGCTGCTG | 4.68 | 3.59 | 3.04 | 2.43 | 4.26 |
| CCGATTAACATCAAATAGGGAATTGATGTTAATCGGGTCTTGATTCGCTTGACGCTGCTG | 2.29 | 5.11 | 1.54 | 1.32 | 3.5 |
| CCGATTAACATCACAGTACCCCCTGATGTTAATCGGGTCTTGATTCGCTTGACGCTGCTG | 5.34 | 2.85 | 3.67 | 1.94 | 2.91 |
| CCGATTAACATCACCGCCCCACGTGATGTTAATCGGGTCTTGATTCGCTTGACGCTGCTG | 1.95 | 1.73 | 1.4 | 1.95 | 1.28 |
| CCGATTAACATCACGGGGGGTAATGATGTTAATCGGGTCTTGATTCGCTTGACGCTGCTG | 4.02 | 2.73 | 6.28 | 3.64 | 3.77 |
| CCGATTAACATCAGGGAAAACACTGATGTTAATCGGGTCTTGATTCGCTTGACGCTGCTG | 3.49 | 4.89 | 4.18 | 5.1 | 6.06 |
| CCGATTAACATCAGGGAATTCCATGATGTTAATCGGGTCTTGATTCGCTTGACGCTGCTG | 5.46 | 6.55 | 3.71 | 7.15 | 6.68 |
| CCGATTAACATCAGAAATCCCGCTGATGTTAATCGGGTCTTGATTCGCTTGACGCTGCTG | 3.54 | 2.85 | 1.57 | 4.94 | 3.08 |
| CCGATTAACATCAAATTCCCAAATGATGTTAATCGGGTCTTGATTCGCTTGACGCTGCTG | 1.72 | 3.62 | 2.55 | 4.57 | 2.31 |
| CCGATTAACATCACGGAACTCCCTGATGTTAATCGGGTCTTGATTCGCTTGACGCTGCTG | 3 | 3.34 | 1.42 | 4.06 | 4.43 |
| CCGATTAACATCATGCGGGAAAATGATGTTAATCGGGTCTTGATTCGCTTGACGCTGCTG | 2.22 | 3.71 | 4.47 | 1.22 | 2.76 |
| CCGATTAACATCAGGGGACAACCTGATGTTAATCGGGTCTTGATTCGCTTGACGCTGCTG | 4.96 | 4.76 | 3.44 | 3.96 | 5.18 |
| CCGATTAACATCAGGAGTACCCCTGATGTTAATCGGGTCTTGATTCGCTTGACGCTGCTG | 3.01 | 2.42 | 2.96 | 3.64 | 4.07 |
| CCGATTAACATCAGAATATCCCATGATGTTAATCGGGTCTTGATTCGCTTGACGCTGCTG | 2.05 | 1.17 | 1.46 | 1.8 | 1.86 |
| CCGATTAACATCAAGGAATACCCTGATGTTAATCGGGTCTTGATTCGCTTGACGCTGCTG | 4.85 | 5.51 | 1.33 | 7.24 | 5.58 |
| CCGATTAACATCACGAGATTCCCTGATGTTAATCGGGTCTTGATTCGCTTGACGCTGCTG | 3.03 | 3.39 | 2.52 | 1.75 | 3.38 |
